A selection: hits, their analogues and other compounds. The true share with any hit is near 0.9%.
GPT2 inh – inhibitors of human GPT2 alanine aminotransferase. Q8TD30. Recombinant GPT2, coupled pyruvate oxidase/HRP Amplex Red fluorescence. Potency, µM (top dose mostly 57.7 µM), for the others: at the highest dose activity change, negative = inhibition, hits mostly inhibitors. 100,000 tested, 0.25% active. AID 1671188; also: potency is read from the fitted curve at half-maximal effect; nearly all actives have a fitted effect of over 60% in size
Target sequence (Q8TD30 whole entry, looked up): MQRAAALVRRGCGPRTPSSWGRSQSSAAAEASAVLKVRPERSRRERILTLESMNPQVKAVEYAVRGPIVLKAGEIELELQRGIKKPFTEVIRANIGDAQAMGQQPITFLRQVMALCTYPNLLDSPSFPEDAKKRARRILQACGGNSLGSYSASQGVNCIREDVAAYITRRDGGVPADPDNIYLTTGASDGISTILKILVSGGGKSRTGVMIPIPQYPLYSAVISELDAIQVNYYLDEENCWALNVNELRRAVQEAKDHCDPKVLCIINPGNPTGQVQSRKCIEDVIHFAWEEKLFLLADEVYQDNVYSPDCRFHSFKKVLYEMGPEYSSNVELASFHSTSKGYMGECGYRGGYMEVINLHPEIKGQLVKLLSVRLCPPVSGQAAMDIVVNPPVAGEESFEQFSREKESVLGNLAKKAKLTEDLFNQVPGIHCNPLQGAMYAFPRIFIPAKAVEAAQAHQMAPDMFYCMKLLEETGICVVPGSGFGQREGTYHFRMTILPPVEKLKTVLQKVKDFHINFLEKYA
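Recombinant GPT2 (10ng/uL) with 250uM a-KG and 2mM L-alanine, 30 min at room temperature, in HEPES pH 7.5 buffer. Pyruvate detected by pyruvate oxidase/HRP/Amplex Red fluorescence after 30 min in the dark; AOA (50uM) as positive control.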
HEK293 viab – reduces viability of HEK-293 SNCA reporter cells; HEK-293-SNCA-luc viability, GF-AFC fluorescence, 24 h; Potency, µM (top dose mostly 57.1 µM), for the others: at the top dose activity change, negative = cytotoxicity, hits mostly cytotoxic; 150,000 tested, 0.12% active;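 also: potency is read from the fitted curve at half-maximal effect; 0% = DMSO-treated cells and -100% = medium-only wells without cells; nearly all actives have a fitted effect of over 30% in size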
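HEK-293-SNCA-luc cells (1500/well) plated 24 h, then exposed 24 h to a dilution series; GF-AFC added 30 min at 37C, fluorescence 405/540 nm; normalised to medium-only and DMSO wells, Hill fit.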
SNCA expr inhib – SNCA gene expression inhibition | HEK-293 SNCA-luciferase knock-in, luminescence, 24 h | 140,000 tested, 0.17% active | Potency, µM (top dose mostly 57.2 µM), for the others: at the top dose activity change, negative = inhibition, actives largely listed as inhibitors;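 also: potency is read from the fitted curve at half-maximal effect; plate controls were DMSO cells for no effect and cell-free wells for full effect; nearly all actives have a fitted effect of over 45% in size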
IP6K1 inhibitor – inhibitors of human IP6K1 | IP6K1 kinase, ADP-Glo luminescence, 2 h; active compounds read low | activity change, % (series mostly up to about 58 µM) | 140,000 tested, 0.81% active | AID 1645851; in the data active = activity change below about -25%
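ADP-Glo luminescence measures ADP made by human IP6K1 during a 2 h RT reaction with ATP/IP6 (mix at 1.3 mM/130 uM); top library doses 57.5 and 19.1 uM final.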
IP6K1 conf – human IP6K1 inhibition, confirmatory. shares compounds with IP6K1 inhibitor. recombinant IP6K1 kinase, ADP-Glo luminescence, 2 h. Potency, µM (series often up to 49 µM), for the others: at the highest dose activity change, negative = inhibition, actives largely listed as inhibitors. 1,200 tested, 13% active; also: potency is read from the fitted curve at half-maximal effect; nearly all actives have a fitted effect of over 65% in size
The depositor's hits bear a star; i = inactive; ? = inconclusive; . = no result given; ! = not confirmed by another sample; [ ] = dose if it differs, or a comment. Unless noted, calls follow the shape of the dose curve; as a rule, active = well fitted curve in the direction sought with a large enough effect; inconclusive = small, poorly fitted or top-dose-only effect, or another doubt; inactive = no such curve, though single readings can be large; an effect the other way counts as inactive or inconclusive. Unless noted, % is scaled to controls: 0 for no effect and ±100 for the full control effect.

SMILES | GPT2 inh | HEK293 viab | SNCA expr inhib | IP6K1 inhibitor | IP6K1 conf
Cc1cccc(N2CCN(S(=O)(=O)c3csc(C(N)=O)c3)CC2)c1C | . | -7% | -12% | -42* | 7.3µM*
CCCN(CCC)CCCNC(=O)Cn1cnc2sc(C)c(S(=O)(=O)N3CCCCC3)c2c1=O | . | 6% | 1% | -27* | -6%
COc1ccc(OC)c(CNc2ncc(-c3ccc(Cl)cc3)n2C)c1 | . | ? | 42% | -8 | .
Fc1ccc(-c2ccc3ncc(Nc4ccc5c(c4)OCO5)n3n2)cc1 | ? | -25%[87.6 µM] | 3%[87.6 µM] | -35* | ?
COc1ccc(-c2ccc(C(=O)N3CCN(C(=O)c4ccc(Cl)cc4)CC3)cc2)nn1 | . | . | . | -1 | .
Cc1cccc(NC(=O)Cc2csc(COc3cccc(C)c3)n2)c1 | . | 4% | 16% | -22 | .
COC(=O)c1c(NC(=O)COc2ccc(OC)cc2)sc2c1CCC(C)C2 (centres undefined) | . | ? | ? | -38* | -12%
COc1ccc(CNCc2c(C(=O)O)n(Cc3ccc(F)cc3)c3cc(C)ccc23)cc1OC | . | -12% | 35% | 10 | .
Cc1nc2cc(-c3cccc(F)c3)nn2c(C)c1CCC(=O)NC(C)c1ccccc1 (centres undefined) | . | ? | ? | -25* | 1%
COc1ccc(OCC(O)CN2CCC(=O)N(C3CCCC3)Cc3ccccc32)cc1 (centres undefined) | . | . | . | 13 | .
Cc1ccc2c(c1)C(N1CCN(C)CC1)=Nc1cccnc1N2 | i | 2% | -6% | . | .
O=C(CCn1cnc2onc(-c3ccc(F)cc3)c2c1=O)N1CCN(c2ccccc2)CC1 | . | 2% | -17% | 22 | .
CC(=O)N1CCc2c(sc3c2c(=O)n(-c2cccc(Cl)c2C)c(=O)n3Cc2ccccc2C)C1 | . | ? | -7% | 18 | .
O=C(Cc1c[nH]c2ncc(-c3ccc(Cl)cc3)cc12)NCc1cccnc1 | -5%[88.5 µM] | 4%[87.6 µM] | 17%[87.6 µM] | -25* | -25%
COc1cc2ncnc(Nc3cccc(I)c3)c2cc1OC | i | -34% | . | -33* | 12µM*
O=C(Nc1ccc(Cl)cc1)N1CCN(c2ccc3nnc(-c4ccccc4)n3n2)CC1 | . | ? | -17% | -30*! | ?
COc1ccc(NS(=O)(=O)c2cc(-c3onc(C)c3C)ccc2C)c(OC)c1 | . | 4% | 0% | 0 | .
Cn1nnnc1Sc1ncnc2scc(-c3ccc(Br)cc3)c12 | . | . | . | . | -9%
CN(C)c1cc(=O)c2ccnc(N3CCN(c4ccccn4)CC3)c2o1 | i | 8%[87.6 µM] | -7%[87.6 µM] | -27* | ?
O=C(NCc1ccccc1F)c1ccc2oc(-c3ccnc(Cl)c3)nc2c1 | 2%[88.5 µM] | 9%[12.5 µM] | 5%[87.6 µM] | 11 | .
CCCCn1c(=O)c(C(=O)N2CCN(C(=O)c3ccccc3OC)CC2)nc2cccnc21 | i | -14%[12.5 µM] | 10% | -1 | .
Cn1ncc2c(C(=O)NC3CCOCC3)cc(-c3ccccc3C(F)(F)F)nc21 | . | . | . | -1 | .
O=C1CCC2(CCCO2)CCN1Cc1cccc(F)c1F (centres undefined) | -9%[11.5 µM] | -2% | 42% | -31* | -9%
COc1cc(Cl)c(C)cc1NC(=O)Cn1ncc2c3ccccc3n(Cc3ccccc3)c2c1=O | . | 4% | -26% | 7 | .
C=CCNC1=C2C[C@@H](C)C[C@H](OC)[C@@H](O)[C@@H](C)C=C(C)[C@H](OC(N)=O)[C@@H](OC)C=CC=C(C)C(=O)NC(=CC1=O)C2=O | 3% | -24% | ? | . | .
Cc1ccc(CS(=O)(=O)c2ncc(Cl)c(C(=O)Nc3nc4ccc(F)cc4s3)n2)cc1 | . | 9% | ? | -28* | -15%
CCN(c1ccccc1)c1nnc(NC(=O)Nc2cccc(Cl)c2C)s1 | . | 3% | -12% | -102* | -22%
COCCN1C(=O)CS(=O)(=O)C12CCN(C(=O)Cc1ccc(Cl)cc1)CC2 | i | 5% | -4% | -4 | .
O=C(NC[C@H](O)CO)c1ccncc1Nc1ccc(I)cc1F | i | -13% | 30% | . | -2%
CNC(=O)c1cccc(-c2cnc(Nc3ccccc3)c3c2CCO3)c1 | 5%[88.5 µM] | -17%[87.6 µM] | 172%[87.6 µM] | -18 | .

Screens deposited in PubChem BioAssay by National Center for Advancing Translational Sciences (NCATS).
